Screens deposited in PubChem by The Scripps Research Institute Molecular Screening Center.
DAX1 inh-1 – DAX1 (NR0B1) inhibitors, primary screen, cell-based, HEK293, Gal4-DAX1, luciferase luminescence; inhibition, % at 6.75 µM; actives 0.99% (n = 340,000); Nuclear receptor subfamily 0 group B member 1 (Homo sapiens), P51843; HEK293 Gal4-DAX1 luciferase reporter;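 active means inhibition above the mean over all tested compounds plus 3 SD, cut at about 4.2% in these data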;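 further: 0% = DAX1-transfected cells with DMSO and 100% = empty-vector control cells with DMSO; inhibition shows as a rise in luminescence from relieved DAX1 repression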
Target sequence (P51843 207-470 limits assumed): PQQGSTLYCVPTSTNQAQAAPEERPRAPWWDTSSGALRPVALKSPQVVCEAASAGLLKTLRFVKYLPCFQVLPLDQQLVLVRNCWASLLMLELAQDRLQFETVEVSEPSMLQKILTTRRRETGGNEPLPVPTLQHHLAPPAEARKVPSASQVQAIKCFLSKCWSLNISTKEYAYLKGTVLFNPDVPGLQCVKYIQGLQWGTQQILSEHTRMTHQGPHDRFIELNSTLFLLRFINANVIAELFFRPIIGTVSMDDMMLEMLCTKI
hcDAF12 agonist – H. contortus DAF-12 nuclear receptor activators, primary screen, cell-based, luminescence, HEK293, lit1-tk-luc reporter; HEK293 hcDAF-12 lit1-tk-luc reporter; 0% DMSO, 100% Δ7-dafachronic acid; actives 1.4% (n = 370,000); activation, % at 6.8 µM;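 active means activation above the mean of all tested compounds plus 3 SD, cut at about 5.5% in these data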;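 further: 100% = response to 3 µM Δ7-dafachronic acid high control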
DAX1 inh-2 – DAX1 (NR0B1) inhibitors on StAR promoter, primary screen, cell-based, luminescence, SF-1 (NR5A1), full-length DAX-1. inhibition, % at 6.8 µM. HEK293T StAR-luciferase reporter, SF-1/DAX-1 repression relief. actives 1.1% (n = 370,000);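 active means inhibition above the mean over all tested compounds plus 3 SD, cut at about 3.6% in these data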;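 further: 0% = DAX-1 cells with DMSO and 100% = cells lacking DAX-1 with DMSO; higher inhibition means more luminescence from relief of DAX-1 repression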
ssDAF-12 act – S. stercoralis DAF-12 nuclear receptor activators, primary screen, cell-based, luminescence, HEK293, GRIP1 co-expression, lit1-tk-luc. actives 1% (n = 370,000). HEK293 ssDAF-12/GRIP1 lit1-tk-luc reporter; % of 3 µM dafachronic acid response. activation, % at 6.8 µM;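 active means activation above the mean over all tested compounds plus 3 SD, cut at about 0.9% in these data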;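 further: 0% = DMSO-only wells and 100% = 3 µM delta7-dafachronic acid wells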
hgDAF-12 ag – H. glycines DAF-12 receptor agonists, primary screen, cell-based, luminescence, HEK293, GAL4 fusion, UAS-luciferase; Nuclear hormone receptor DAF-12 (Heterodera glycines), GAL4 fusion; HEK293 GAL4-hgDAF12 UAS-luciferase reporter, agonist luminescence; normalized to butyrate control; activation, % at 6.8 µM; AID 687014, 2013; actives 1.8% (n = 370,000);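 active means activation above a cutoff set at the mean of all screened compounds plus 3 SD, cut at about 10% in these data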;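 further: 0% = DMSO wells and 100% = sodium butyrate wells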
Active calls of the source: *; . = not tested or not shown. Hits are enriched below; roughly 4.1% of the tested compounds scored in any of these assays.

SMILES	DAX1 inh-1	hcDAF12 agonist	DAX1 inh-2	ssDAF-12 act	hgDAF-12 ag
CCOC(=O)Cc1csc(SCn2nnc3ccccc3c2=O)n1	1.1	1.4	-0.3	-1.3	1.2
COC(=O)[C@]12C[C@H](CC(=O)NCc3cccc4ccccc34)C(=O)N(Cc3ccco3)C1=C[C@H](C(C)(C)C)O[C@@H]2C	.	-2.8	0.7	-0.8	-2.3
COC(=O)[C@]12C[C@H](CC(=O)NCc3cccc4ccccc34)C(=O)N(Cc3ccc(Cl)cc3Cl)C1=C[C@H](C1CCCC1)O[C@@H]2C	.	-1.2	0.4	-1.0	3.9
Clc1cc2nc(-c3cccnc3Cl)[nH]c2cc1Cl	4.3*	6.2*	3.8*	1.1*	10.9*
C=CCn1c(SCC(N)=O)nnc1-c1ccc(C)cc1	.	-1.4	-0.1	-1.4	-0.5
COC(=O)[C@]12C[C@H](CC(=O)NCc3ccc(C)o3)C(=O)N(Cc3ccc4c(c3)OCO4)C1=C[C@H](COCc1ccccc1)O[C@@H]2C	.	-2.8	-1.5	-1.2	-0.7
N#CCC[C@H]1CC[C@]2(CCCN(Cc3cccc4ccccc34)C2)O1	.	0.6	0.0	-0.8	-0.4
O=C(NCc1cccc(C(F)(F)F)c1)O[C@H]1CC[C@@]23CCCN2C(=O)CCC[C@H]3C1	.	-2.5	.	-1.6	-0.8
COc1ccc(NC(=O)C(NC(=O)Cc2cccs2)c2ccc(C)cc2)cc1 (stereo unspecified)	4.7*	-1.1	0.3	-0.8	6.6
Cc1ccc(C(=O)Nc2cccc(-c3ccc(N4CCOCC4)nn3)c2)cc1	0.6	1.9	4.5*	-0.2	4.7
Cc1[nH]c2ccccc2c1CC(=O)Nc1ccc(Nc2cccnc2)c(-c2cc(C(F)(F)F)cc(C(F)(F)F)c2)c1	.	0.8	-1.5	-0.7	2.4
COc1ccc(CNC(=O)Cc2ccc(NC(=O)C3=C(C)OCCS3)cc2)cc1	-0.1	1.9	-2.3	-0.4	11.1*
O=C(O)CSc1cc(NS(=O)(=O)c2cccc([N+](=O)[O-])c2)c2ccccc2c1O	0.3	4.1	-0.8	1.0*	0.1
Oc1ccccc1C=NN=C1c2ccccc2-c2ccccc21	0.8	3.4	-0.6	2.1*	3.2
O=C(CSc1nnc(-c2ccccc2)n1-c1ccccc1)Nc1ccc(Oc2ccccc2)cc1	.	0.3	-0.9	-1.1	-1.1
O=C(CCCC(=O)N1CCN(c2ccccc2F)CC1)c1ccccc1	17.2*	0.3	1.6	-0.2	8.3
COC(=O)C1=C(C)N(Cc2ccc(C(F)(F)F)cc2)C(=NCc2ccccc2)NC1c1ccccc1 (stereo unspecified)	.	0.1	-0.3	-0.8	2.8
COc1ccc(C(=O)COC(=O)c2cc(=O)[nH]c3ccccc23)c(OC)c1	0.4	2.6	3.6	1.0*	5.1
COc1ccccc1NC(=O)C(=O)N/N=C/c1cccs1	0.7	6.2*	1.2	-0.6	7.8
COc1cccc(C(=O)N[C@H](C(=O)N2CCC[C@H]2C(=O)NC2CCCC2)c2ccccc2)c1	.	2.9	-1.2	-0.6	-2.4
COC(=O)[C@]12C[C@H](CC(=O)NCc3ccc(C)o3)C(=O)N(CCC3=CCCCC3)C1=C[C@H](C(C)C)O[C@@H]2C1CC1	.	-0.9	-0.2	2.1*	-1.5
COC(=O)[C@]12C[C@H](CC(=O)NCc3ccc(C)o3)C(=O)N(Cc3ccco3)C1=C[C@H](C(C)(C)C)O[C@@H]2C	.	-2.6	-0.8	-0.6	1.9
O=C(Nc1ccc(Cl)c(Cl)c1)c1ccc(Cl)c(Cl)c1	2.0	5.2	0.7	0.5	12.9*
CCCCCCNC(=O)C1CSCCS(=O)(=O)N1Cc1ccc(OC)cc1 (stereo unspecified)	.	-1.9	0.4	-1.6	-0.8
O=C(O)c1[nH]c2ccccc2c1C(c1c(F)cccc1Cl)c1c(C(=O)O)[nH]c2ccccc12	1.2	-0.9	0.4	-0.6	5.0
SMILES	DAX1 inh-1	hcDAF12 agonist	DAX1 inh-2	ssDAF-12 act	hgDAF-12 ag
COC(=O)[C@@]12CCCCC=C1N(CCc1ccc(Cl)cc1)C(=O)[C@H]2CC(=O)NCCc1ccccc1OC	.	-2.5	-0.5	-0.8	-3.2
Cc1ccc(/C=C2\C(=O)ON=C2c2ccccc2)o1	.	-0.5	-0.4	-0.9	0.0
CCN(CC)CCNc1ncnc2c1sc1nc(N3CCOCC3)c3c(c12)CC(C)(C)SC3	-0.5	-2.1	0.4	1.1*	-1.1
CC(=O)NNC(=O)c1[nH]c2ccc(Cl)cc2c1-c1ccccc1	5.0*	-1.1	0.3	-1.3	0.5
COc1ccccc1/C=C/C=N/NC(=O)c1ccccn1	3.8	1.1	4.1*	0.2	12.9*
Cn1nnc(-c2ccc(OCc3ccccc3F)cc2)n1	1.6	1.8	3.8*	1.0*	8.6
O=C(c1ccc(F)cc1Cl)N1CCCC(c2nc(-c3cccs3)no2)C1 (stereo unspecified)	.	-2.0	-0.1	-1.2	1.4
